# Calls of active or inactive are those of the source. How the source made its calls: active means hit-call score of the fitted dose curve at least 0.9, where 1 is the maximum; inactive means score below 0.9.
# Experiment: ATG_DR4_LXR_CIS: Attagene CIS-FACTORIAL HepG2 Assay for human Liver X Receptor (LXR), DR4 submotif (AID 2282929)
# Conditions: HepG2 Attagene DR4 cis-reporter, mRNA transcription; actives raise or lower the signal
# Method: ATG_CIS is a cell-based, multiplexed-readout assay that uses HepG2, a human liver cell line, with measurements taken at 24 hours after chemical dosing in a 24-well plate.ATG_DR4_LXR_CIS is one of 52 assay component(s) measured or calculated from the ATG_CIS assay. It is designed to make measurements of mRNA induction, a form of inducible reporter, as detected with fluorescence intensity signals by Reverse transcription polymerase chain reaction (RT-PCR) and Capillary electrophoresis technology.Data from the assay component ATG_DR4_LXR_CIS was analyzed into 1 assay endpoint. This assay endpoint, ATG_DR4_LXR_CIS, was analyzed with bidirectional fitting relative to DMSO as the negative control and baseline of activity. Using a type of inducible reporter, measures of mRNA for gain or loss-of-signal activity can be used to understand the reporter gene at the transcription factor-level as they relate to the gene NR1H2 and NR1H3. Furthermore, this assay endpoint can be referred to as a primary readout, because this assay has produced multiple assay endpoints where this one serves a reporter gene function. To generalize the intended target to other relatable targets, this assay endpoint is annotated to the nuclear receptor intended target family, where the subfamily is non-steroidal.
# Human liver HepG2 cells are transiently transfected with multiple reporter transcription units (MRTUs) in 6-well plates using FuGene 6 reagent (Roche; 3 ml FuGene/1 mg DNA). The MRTU constructs are regulated by a cis-regulating element (promoter). […] A major difference between the CIS and TRANS system is that in CIS activities of endogenous TFs are measured, whereas the TRANS assay evaluates changes in activities of exogenous, chimeric NR-Gal4 proteins. […] At the end of 24 hour incubation, total RNA was isolated using TriZol reagent (Invitrogen). The isolated RNA is then reverse-transcribed using oligo(dT) primer and Mo-MLV reverse transcriptase (Invitrogen) with DNAse I (Ambion) treatment for 30 min. The one-tenth of the produced cDNA was amplified by PCR using Taq DNA polymerase (Invitrogen) and two reporter sequence-specific primers. The PCR products were fluorescently labeled by primer extension with 6-arboxyfluorescein (6-FAM) 5'-labeled reporter sequence-specific primer (2 min at 95 C, 20 s at 68 C and 10 min at 72 C) and these products were digested with 5U of HpaI (New England Biolabs) for 2h at 37 C. The fragments were purified using Qiaquick PCR columns (Qiagen), analyzed on an ABI 3130xL genetic analyzer (Applied Biosystems) with peak positions identified by using a set of X-rhodamine (ROX)-labeled MapMarker1000 molecular weight standards (BioVentures). The raw capillary electrophoresis data was processed using Attagraph software (Attagene).
SMILES,outcome,AC50
CCOC(=O)CC(=O)C(F)(F)C(F)(F)F,inactive,
COCCOCCC[Si](C)(O[Si](C)(C)C)O[Si](C)(C)C,,54.1 µM (active)
CC(=O)C=O,inactive,
CC(=O)c1ccccc1N,inactive,
CC(O)C#CC(C)O (stereo not given),,64.9 µM (active)
CCc1ccc(C)nc1,inactive,
CC(C)OC=O,inactive,
Cc1ccc2c(c1)OCC(=O)CO2,inactive,
O=C1C=CC(=O)N1c1ccc(Cc2ccc(N3C(=O)C=CC3=O)cc2)cc1,,22.7 µM (active)
CC1CCCCC1,inactive,
O=c1[nH]cccc1O,inactive,
CCN(CC)c1ccc(C=O)c(O)c1,,67.2 µM (active)
O=S(=O)(Cl)C(F)(F)C(F)(F)C(F)(F)C(F)(F)C(F)(F)C(F)(F)C(F)(F)C(F)(F)F,inactive,
C=CC(=O)OCC(F)(F)C(F)(F)C(F)(F)COC(=O)C=C,,31.7 µM (active)
CN(C)C(C)(C)CO,inactive,
C=C(C)C(=O)OCC(F)(F)C(F)(F)C(F)(F)C(F)F,inactive,
O=S(=O)(O)CCC(F)(F)C(F)(F)C(F)(F)C(F)(F)C(F)(F)C(F)(F)C(F)(F)C(F)(F)F,inactive,
COc1ccccc1C=O,inactive,
CCCCCC/C=C/CCCCCCCC(=O)O,inactive,
Cc1ccc(O)c(-n2nc3ccccc3n2)c1,inactive,

SMILES,outcome,AC50
O=C1C=CC(=O)N1c1ccccc1,inactive,
CC1=CCC(=O)O1,inactive,
O=c1cccc[nH]1,inactive,
CCCCCCCC/C=C\CCCCCCCC(=O)N(C)CC(=O)O,inactive,
CCCCCCCCCCCC(=O)Cl,,163 µM (active)
CCCCCCCCCCCCC[N+](C)(C)Cc1ccccc1,inactive,
C=CC(=O)OCCC(F)(F)C(F)(F)C(F)(F)C(F)(F)F,,94 µM (active)
CN(N=O)C(=O)N[C@@H]1[C@@H](O)[C@H](O)[C@@H](CO)O[C@@H]1O,inactive,
CCCC(=O)OCC(COC(=O)CCC)OC(=O)CCC,inactive,
N#CCCOCCC#N,inactive,
O=C(c1ccccc1)c1ccc(O)cc1O,inactive,
CNS(=O)(=O)C(F)(F)C(F)(F)C(F)(F)C(F)(F)C(F)(F)C(F)(F)C(F)(F)C(F)(F)F,inactive,
C=CC(=O)OCC(F)(F)C(F)(F)C(F)(F)C(F)(F)C(F)(F)C(F)(F)C(F)(F)C(F)F,,232 µM (active)
CC(C)C(=O)OCc1ccccc1,inactive,
CCCCCCCCn1sc(Cl)c(Cl)c1=O,inactive,
O=C(O)CCC(F)(F)C(F)(F)C(F)(F)C(F)(F)C(F)(F)C(F)(F)C(F)(F)F,inactive,
O=C(c1ccccc1)c1ccc(Cl)cc1,inactive,
NC(O)(C(F)(F)F)C(F)(F)F,inactive,
COCCC(=O)OC,inactive,
CCCCOC(=O)C(C)O (stereo not given),inactive,

# Reference: PubChem BioAssay (EPA / NIEHS)
